From PubChem BioAssay (NCI)
Compounds without any hit were thinned out: in the full panel of roughly 83,000, 20% have a hit.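 Results are percent growth after 48 hours of single-concentration exposure. 100 means growth as in untreated cells, lower positive values show inhibition; negative values down to -100 show cell death.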 Calls of active or inactive are those of the source. How the source made its calls: active means growth percent below 10; inactive means the rest.

Key:
Assay in all cases: NCI-60 one-dose screen, 48 h (100 = growth as untreated, 0 = no growth, -100 = all killed)
SK-MEL-2 melanoma = settings: 10 µM unless noted
EKVX NSCLC = settings: 10 µM unless noted
SN12C renal = settings: 10 µM unless noted
UO-31 renal = settings: 10 µM unless noted
ACHN renal = settings: 10 µM unless noted
CAKI-1 renal = settings: 10 µM
A498 renal = settings: 10 µM unless noted
MOLT-4 leukemia = settings: 10 µM unless noted
SR leukemia = settings: 10 µM unless noted
RPMI-8226 leukemia = settings: 10 µM unless noted
OVCAR-8 ovarian = settings: 10 µM unless noted
OVCAR-5 ovarian = settings: 10 µM unless noted
OVCAR-4 ovarian = settings: 10 µM unless noted
SK-OV-3 ovarian = settings: 10 µM unless noted
IGROV1 ovarian = settings: 10 µM unless noted
OVCAR-3 ovarian = settings: 10 µM unless noted
NCI/ADR-RES ovarian = settings: 10 µM unless noted
CCRF-CEM leukemia = settings: 10 µM unless noted
HS 578T breast = settings: 10 µM unless noted

Measured: growth

O=C(NCCNc1nccc(-c2c(-c3cccc(O)c3)nc3sccn23)n1)Nc1cccc(C(F)(F)F)c1
inactive: SK-MEL-2 melanoma 54.4% | EKVX NSCLC 91.2% | SN12C renal 70.7% | UO-31 renal 75.2% | ACHN renal 85.1% | CAKI-1 renal 90.3% | A498 renal 111% | MOLT-4 leukemia 59.8% | SR leukemia 59.2% | OVCAR-8 ovarian 41.2% | OVCAR-5 ovarian 117% | OVCAR-4 ovarian 110% | SK-OV-3 ovarian 85% | IGROV1 ovarian 65.6% | OVCAR-3 ovarian 76.7% | NCI/ADR-RES ovarian 108%
active: RPMI-8226 leukemia -4.81%

O=c1nc(N2CCOCC2)oc2c(-c3cccc4ccccc34)cccc12
active: A498 renal 8.01%
inactive: SK-MEL-2 melanoma 100% | EKVX NSCLC 81.1% | SN12C renal 82.3% | UO-31 renal 53.4% | ACHN renal 81.6% | CCRF-CEM leukemia 91.5% | MOLT-4 leukemia 93.1% | SR leukemia 72.9% | RPMI-8226 leukemia 96.1% | OVCAR-8 ovarian 85.2% | OVCAR-5 ovarian 89.2% | OVCAR-4 ovarian 97.1% | SK-OV-3 ovarian 90% | IGROV1 ovarian 75.4% | OVCAR-3 ovarian 85.8% | HS 578T breast 83.8% | NCI/ADR-RES ovarian 83.7%

CC(C)[C@@H]1NC(=O)[C@]2(C)CSC(=N2)c2ccnc(c2)CNC(=O)C[C@@H](/C=C/CCS)OC1=O
active: SK-MEL-2 melanoma -28.2% | ACHN renal 6.6% | A498 renal -77% | MOLT-4 leukemia 8.13% | SR leukemia 7.26% | RPMI-8226 leukemia -18.5% | OVCAR-8 ovarian -3.79% | SK-OV-3 ovarian -7.53% | IGROV1 ovarian 0.54% | OVCAR-3 ovarian -6.18% | HS 578T breast 9.92%
inactive: EKVX NSCLC 31.4% | SN12C renal 27.8% | UO-31 renal 12% | CCRF-CEM leukemia 16% | OVCAR-5 ovarian 18.2% | OVCAR-4 ovarian 27.3% | NCI/ADR-RES ovarian 29.8%

O=C(CSc1nnc(-c2cc3c([nH]c4ccccc43)c(-c3cccc(O)c3)n2)n1-c1ccccc1)c1ccccc1
inactive: SK-MEL-2 melanoma 65.7% | EKVX NSCLC 69.3% | SN12C renal 67.7% | UO-31 renal 63.4% | ACHN renal 40.3% | A498 renal 67% | CCRF-CEM leukemia 30.9% | MOLT-4 leukemia 41.7% | SR leukemia 18.6% | RPMI-8226 leukemia 43.4% | OVCAR-8 ovarian 57.3% | OVCAR-5 ovarian 104% | OVCAR-4 ovarian 50.1% | SK-OV-3 ovarian 92.8% | IGROV1 ovarian 61.2% | OVCAR-3 ovarian 40.6% | HS 578T breast 73.3% | NCI/ADR-RES ovarian 64%

CCC1(C(N)=O)CC2C=CC1CC2 (stereo unspecified)
inactive: SK-MEL-2 melanoma 124% | EKVX NSCLC 115% | SN12C renal 118% | UO-31 renal 90.8% | ACHN renal 107% | CAKI-1 renal 96.6% | A498 renal 95.7% | CCRF-CEM leukemia 127% | MOLT-4 leukemia 111% | SR leukemia 109% | RPMI-8226 leukemia 89.1% | OVCAR-8 ovarian 61.2% | OVCAR-4 ovarian 108% | SK-OV-3 ovarian 91.9% | OVCAR-3 ovarian 115% | HS 578T breast 149% | NCI/ADR-RES ovarian 244%

Nc1ncnc2c1ccn2-c1cccc(NC(=O)c2cccc(C(F)(F)F)c2)c1
inactive: SK-MEL-2 melanoma 80.6% | EKVX NSCLC 66.6% | SN12C renal 88.4% | UO-31 renal 86.4% | ACHN renal 64.1% | CAKI-1 renal 69.7% | A498 renal 82.9% | MOLT-4 leukemia 52.3% | RPMI-8226 leukemia 52.9% | OVCAR-8 ovarian 78% | OVCAR-5 ovarian 81.4% | OVCAR-4 ovarian 68.7% | SK-OV-3 ovarian 93.3% | IGROV1 ovarian 87.5% | OVCAR-3 ovarian 80% | NCI/ADR-RES ovarian 78.4%

C=CCn1c(SCC(=O)Nc2ccc(C(=O)/C=C/c3cc(OC)c(OC)c(OC)c3)cc2)nnc1-c1ccc(OC)cc1
active: UO-31 renal -79.6% | ACHN renal -56.1% | A498 renal -3.03% | CCRF-CEM leukemia 6.53% | RPMI-8226 leukemia -33.1% | OVCAR-8 ovarian 7.47% | OVCAR-5 ovarian 9.19% | IGROV1 ovarian -3.21% | OVCAR-3 ovarian -45.9%
inactive: SK-MEL-2 melanoma 15.1% | EKVX NSCLC 14.1% | SN12C renal 13.8% | CAKI-1 renal 16.5% | OVCAR-4 ovarian 19.3% | SK-OV-3 ovarian 16.6% | HS 578T breast 32.5% | NCI/ADR-RES ovarian 20.1%

O=C(Nc1ccc(-n2cc(-c3ccncc3)c(-c3ccc(O)c(Cl)c3)n2)cc1)Nc1cc(C(F)(F)F)cc(C(F)(F)F)c1
inactive: SK-MEL-2 melanoma 77.6% | EKVX NSCLC 44.6% | SN12C renal 61.6% | UO-31 renal 59.6% | ACHN renal 65.5% | CAKI-1 renal 46.6% | A498 renal 65.9% | MOLT-4 leukemia 64.3% | SR leukemia 69.7% | RPMI-8226 leukemia 45% | OVCAR-8 ovarian 56.4% | OVCAR-5 ovarian 75.7% | OVCAR-4 ovarian 82.2% | SK-OV-3 ovarian 81.7% | IGROV1 ovarian 56.3% | OVCAR-3 ovarian 33.3% | NCI/ADR-RES ovarian 55%

CC(=O)c1cc2c(c(O)c1C)C(=O)C(=O)c1c(O)cccc1-2
active: SK-MEL-2 melanoma -72.7% | EKVX NSCLC -42.3% | SN12C renal -41.4% | UO-31 renal -97.3% | ACHN renal -90.3% | CAKI-1 renal -79.6% | A498 renal -80.6% | RPMI-8226 leukemia -32.4% | OVCAR-8 ovarian -60.6% | OVCAR-5 ovarian -80.6% | OVCAR-4 ovarian -97.6% | SK-OV-3 ovarian -94.3% | IGROV1 ovarian -37.3% | OVCAR-3 ovarian -45.6% | HS 578T breast -12.3% | NCI/ADR-RES ovarian -8.15%

CCCC(=O)Oc1ccc(/C(=C(\C)c2ccc(Cl)cc2)c2ccc(OCCN(CC)CC)cc2)cc1
active: SK-MEL-2 melanoma -74.4% | UO-31 renal -65% | ACHN renal -23.2% | CCRF-CEM leukemia -18.6% | MOLT-4 leukemia -13.1% | SR leukemia -36.3% | RPMI-8226 leukemia -49.5% | OVCAR-8 ovarian -48.4% | OVCAR-4 ovarian 3.08% | SK-OV-3 ovarian -6.52% | OVCAR-3 ovarian -64.6% | HS 578T breast -38.1% | NCI/ADR-RES ovarian -6.97%
inactive: EKVX NSCLC 12% | SN12C renal 35.3% | A498 renal 11.5% | OVCAR-5 ovarian 30.4% | IGROV1 ovarian 12.5%

COc1ccc(C(=O)NC(=O)Nc2ccc3c(c2)NC(=O)/C3=C\c2[nH]c(C)c(C(=O)O)c2C)cc1
inactive: SK-MEL-2 melanoma 93.8% | EKVX NSCLC 81.7% | SN12C renal 73% | UO-31 renal 80.4% | ACHN renal 52.6% | A498 renal 95.9% | CCRF-CEM leukemia 64% | MOLT-4 leukemia 25.2% | SR leukemia 34.3% | RPMI-8226 leukemia 83.2% | OVCAR-8 ovarian 39.9% | OVCAR-5 ovarian 121% | OVCAR-4 ovarian 93% | SK-OV-3 ovarian 118% | IGROV1 ovarian 75.4% | OVCAR-3 ovarian 52.7% | HS 578T breast 46.8% | NCI/ADR-RES ovarian 99.1%

O=C(Nc1ccc(-n2ccc3c(NC(=O)c4ccccc4)ncnc32)cc1)c1ccc(Cl)c(C(F)(F)F)c1
active: CCRF-CEM leukemia 7.36% | MOLT-4 leukemia 4.17% | SR leukemia -19.6% | RPMI-8226 leukemia 6.7% | OVCAR-8 ovarian 3.65% | OVCAR-3 ovarian -3.5%
inactive: SK-MEL-2 melanoma 34.7% | EKVX NSCLC 47.7% | SN12C renal 22% | UO-31 renal 32.7% | ACHN renal 27.6% | CAKI-1 renal 34.8% | A498 renal 80.1% | OVCAR-5 ovarian 52% | OVCAR-4 ovarian 17.1% | SK-OV-3 ovarian 65.6% | IGROV1 ovarian 15.3% | NCI/ADR-RES ovarian 29.9%

CC(C)(C)C(=O)/C=c1/[nH]c(=O)/c(=C/c2ccccc2O)s1
inactive: SK-MEL-2 melanoma 67.6% | EKVX NSCLC 61.1% | SN12C renal 58.2% | UO-31 renal 67.4% | ACHN renal 74.5% | CAKI-1 renal 81.1% | A498 renal 55.6% | CCRF-CEM leukemia 57.8% | RPMI-8226 leukemia 60% | OVCAR-8 ovarian 66.9% | OVCAR-5 ovarian 86.9% | OVCAR-4 ovarian 67.3% | SK-OV-3 ovarian 81.4% | IGROV1 ovarian 50.1% | OVCAR-3 ovarian 20.2% | HS 578T breast 71.7% | NCI/ADR-RES ovarian 47.1%

CC(C)C1(C(C)C)NC(=O)NC1=O
inactive: SK-MEL-2 melanoma 108% | EKVX NSCLC 92.7% | SN12C renal 99% | UO-31 renal 78.4% | ACHN renal 106% | CAKI-1 renal 88.9% | A498 renal 93.8% | CCRF-CEM leukemia 93.7% | MOLT-4 leukemia 97.6% | RPMI-8226 leukemia 117% | OVCAR-8 ovarian 110% | OVCAR-5 ovarian 101% | OVCAR-4 ovarian 107% | SK-OV-3 ovarian 108% | IGROV1 ovarian 99.4% | OVCAR-3 ovarian 110% | HS 578T breast 92.6% | NCI/ADR-RES ovarian 103%

O=C(Nc1cccc(-n2ccc3c(NC(=O)c4ccccc4)nccc32)c1)Nc1cc(C(F)(F)F)cc(C(F)(F)F)c1
active: SK-MEL-2 melanoma -11.9% | ACHN renal 8.65% | CCRF-CEM leukemia -4.29% | MOLT-4 leukemia 7.11% | SR leukemia -14.9% | RPMI-8226 leukemia -30.6% | OVCAR-8 ovarian -32.1% | IGROV1 ovarian 6.92% | OVCAR-3 ovarian -26.9% | NCI/ADR-RES ovarian -30.5%
inactive: EKVX NSCLC 19% | SN12C renal 12.7% | UO-31 renal 12.1% | CAKI-1 renal 15.3% | A498 renal 16.4% | OVCAR-5 ovarian 28% | OVCAR-4 ovarian 43.9% | SK-OV-3 ovarian 13.5%

CC[C@H]1[C@@H]2C=C[C@@H]3[C@H]4C/C=C\C(=O)NCCC[C@@H]5NC(=O)/C(=C(O)/C=C/[C@@H]4C[C@@H]3[C@H]2C[C@H]1C)C5=O
active: SN12C renal -66.1% | UO-31 renal -78.2% | ACHN renal -84.1% | CAKI-1 renal -41.3% | A498 renal -18.4% | CCRF-CEM leukemia -17% | RPMI-8226 leukemia 6.24% | OVCAR-8 ovarian -54.8% | OVCAR-4 ovarian -31.5% | SK-OV-3 ovarian 1.98% | IGROV1 ovarian -66.5% | OVCAR-3 ovarian -94.7% | HS 578T breast -2.24% | NCI/ADR-RES ovarian -57.2%
inactive: SK-MEL-2 melanoma 46% | EKVX NSCLC 15.3% | OVCAR-5 ovarian 41.6%

CC(C)(C)OC(=O)NCc1cccc(N=C=S)c1
active: A498 renal -11.6% | CCRF-CEM leukemia 3.13% | MOLT-4 leukemia -24.6% | SR leukemia -4.27% | RPMI-8226 leukemia -38.9%
inactive: SK-MEL-2 melanoma 41.9% | EKVX NSCLC 71.6% | SN12C renal 69.6% | UO-31 renal 49.2% | ACHN renal 61.5% | OVCAR-8 ovarian 64.4% | OVCAR-5 ovarian 65.2% | OVCAR-4 ovarian 57.1% | SK-OV-3 ovarian 88.2% | IGROV1 ovarian 43.1% | OVCAR-3 ovarian 60.1% | HS 578T breast 66.1% | NCI/ADR-RES ovarian 71.3%
